# Inconclusive results are not listed. Where a call stands in place of a potency, no number is given. The source made the active and inactive calls. Calls follow the shape of the dose curve; as a rule, active = well fitted cell-killing curve with a large enough effect; inconclusive = small, poorly fitted or top-dose-only effect, or effect the other way; inactive = flat fitted curve, though single readings scatter.
# Test system: HeLa
# Experiment: Primary qHTS to identify gynecologic anti-cancer compounds using libraries of approved drugs and bioactive compounds (AID 1345084); also: nearly all actives have a fitted effect of over 55% in size
# Conditions: Gynecologic cancer cell panel viability, ATPlite luminescence, 48 h; series mostly up to 57.5 µM
# Procedure, shortened: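 Cell viability after 48 h drug treatment, ATPlite luminescence readout; five doses.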
row,SMILES,Potency
1,O=C(O)C[C@H]1CCC(=O)[C@@H]1C/C=C\CCOC1OC(CO)C(O)C(O)C1O (stereo not given in full),inactive
2,CC(=O)OC1C(O)C(C)=C(CCC(C)CC(=O)O)C2(C)CCCC(C)(C)C12 (stereo not given),inactive
3,Cc1ncc([N+](=O)[O-])n1CC(O)CN1CCOCC1 (stereo not given),inactive
4,COc1cc2c(cc1O)C1(Cc3ccc4c(c3C1=O)OCO4)N(C)CC2 (stereo not given),inactive
5,COC(=O)[C@H](CC1C=NC=N1)NCC12CC3CC(CC(C3)C1)C2 (stereo not given in full),inactive
6,CCOC(=O)c1ccc(N(C)c2csc(-c3ccccc3)n2)cc1,inactive
7,C/C1=C\C[C@H](O[C@@H]2O[C@H](CO)[C@@H](O)[C@H](O)[C@H]2O)/C(C)=C/[C@H]2OC(=O)[C@H](C)[C@@H]2CC1,inactive
8,COc1ccc(C(=O)O[C@H]2CC(C)=CC[C@@]3(C)[C@@H](OC(C)=O)C[C@@](O)(C(C)C)[C@H]23)cc1,inactive
9,CC/C=C\C[C@H]1C(=O)C=C[C@@H]1CCCCCCCC(=O)O,inactive
10,CC1CC(=O)C2=C(O1)OC1(C)CCC3C(C)(C)C=CC(=O)C3(C)C1C2 (stereo not given),inactive
11,CC1(CO)CC2C(O)C(=O)C3(CO)CC3(C)C2C1 (stereo not given),inactive
12,CCn1nnnc1NCc1ccc(C(C)C)cc1,inactive
13,CCNC(=O)CCC/C=C\C[C@@H]1[C@@H](/C=C/C(O)CCc2ccccc2)[C@@H](O)C[C@@H]1O (stereo not given in full),inactive
14,CN[C@@H]1[C@@H](O)[C@@H](O[C@@H]2[C@@H](O)[C@H](O[C@H]3O[C@H](CN)[C@@H](O)[C@H](O)[C@H]3O)[C@@H](N)C[C@H]2NC(=O)[C@@H](O)CN)OC[C@]1(C)O,inactive
15,CC1(C)OC(=O)C(OCC2CC2)=C1c1ccc(S(C)(=O)=O)cc1,inactive

# Reference: PubChem BioAssay (NCATS)
